In PubChem BioAssay AID1159580 (chemical genetic matrix, 2015):
Screen size: about 5,500 compounds; about 2,000 (36%) were called active. Another 18% or so got no clear call; they are omitted. No stated cut-off is given here; in the data, active means normalized growth mostly below about 0.91 (no sharp cut-off); inconclusive means no clear call, values can overlap the other calls; inactive means mostly above about 0.92. This is one part of the list.

Experiment: chemical genetic growth profiling, strain panel (AID 1159580);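 further: tested at 20 µM; growth read once vehicle control cultures reached saturation at 30 °C; 1 = growth at the plate median or of vehicle wells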
Details: growth OD

Measured: normalized growth

Nc1ncnc2c1ncn2C1O[C@H](COP(=O)(O)O)[C@@H](O)[C@H]1O (some centres not stated)
active: S. cerevisiae deletion strains, locus YKR001C, strain vps1, stronger effect = lower value 0.581 | S. cerevisiae deletion strains, locus YLR268W, strain sec22, stronger effect = lower value 0.627 | S. cerevisiae deletion strains, locus YLR418C, strain cdc73, stronger effect = lower value 0.471 | S. cerevisiae deletion strains, locus YML032C, strain rad52, stronger effect = lower value 0.417 | S. cerevisiae deletion strains, locus YML124C, strain tub3, stronger effect = lower value 0.829 | S. cerevisiae deletion strains, locus YMR078C, strain ctf18, stronger effect = lower value 0.838 | S. cerevisiae deletion strains, locus YMR223W, strain ubp8, stronger effect = lower value 0.81 | S. cerevisiae deletion strains, locus YNL271C, strain bni1, stronger effect = lower value 0.895 | S. cerevisiae deletion strains, locus YNL307C, strain MCK1, stronger effect = lower value 0.847 | S. cerevisiae deletion strains, locus YNR052C, strain pop2, stronger effect = lower value 0.476 | S. cerevisiae deletion strains, locus YOL147C, strain pex11, stronger effect = lower value 0.516 | S. cerevisiae deletion strains, locus YOR144C, strain elg1, stronger effect = lower value 0.645 | S. cerevisiae deletion strains, locus YOR184W, strain ser1, stronger effect = lower value 0.636 | S. cerevisiae deletion strains, locus YPR163C, strain tif3, stronger effect = lower value 0.725 | S. cerevisiae deletion strains, locus YPR167C, strain met16, stronger effect = lower value 0.858 | S. cerevisiae deletion strains, strain wtn01, stronger effect = lower value 0.866
inactive: S. cerevisiae deletion strains, locus YJR075W, strain HOC1, stronger effect = lower value 1.04 | S. cerevisiae deletion strains, locus YKL009W, strain mrt4, stronger effect = lower value 1.02 | S. cerevisiae deletion strains, locus YKL068W, stronger effect = lower value 0.993 | S. cerevisiae deletion strains, locus YKL085W, strain MDH1 (second series), stronger effect = lower value 1 | S. cerevisiae deletion strains, locus YKL085W, strain MDH1, stronger effect = lower value 1 | S. cerevisiae deletion strains, locus YKL160W, strain elf1, stronger effect = lower value 1 | S. cerevisiae deletion strains, locus YKL190W, strain CNB1, stronger effect = lower value 1.01 | S. cerevisiae deletion strains, locus YKR026C, strain gcn3, stronger effect = lower value 1 | S. cerevisiae deletion strains, locus YKR091W, strain srl3, stronger effect = lower value 0.995 | S. cerevisiae deletion strains, locus YLL001W, strain dnm1, stronger effect = lower value 1.03 | S. cerevisiae deletion strains, locus YLL026W, stronger effect = lower value 1.01 | S. cerevisiae deletion strains, locus YLL041C, strain sdh2, stronger effect = lower value 0.981 | S. cerevisiae deletion strains, locus YLR027C, strain aat2, stronger effect = lower value 1.02 | S. cerevisiae deletion strains, locus YLR039C, strain RIC1, stronger effect = lower value 1.04 | S. cerevisiae deletion strains, locus YLR058C, strain SHM2, stronger effect = lower value 1.02 | S. cerevisiae deletion strains, locus YLR102C, strain apc9, stronger effect = lower value 0.962 | S. cerevisiae deletion strains, locus YLR113W, strain HOG1, stronger effect = lower value 1 | S. cerevisiae deletion strains, locus YLR221C, strain rsa3, stronger effect = lower value 0.969 | S. cerevisiae deletion strains, locus YLR258W, strain gsy2, stronger effect = lower value 0.987 | S. cerevisiae deletion strains, locus YLR262C, strain YPT6 (second series), stronger effect = lower value 1.03 | S. cerevisiae deletion strains, locus YLR262C, strain YPT6, stronger effect = lower value 1.02 | S. cerevisiae deletion strains, locus YLR320W, strain mms22, stronger effect = lower value 0.983 | S. cerevisiae deletion strains, locus YLR330W, strain CHS5, stronger effect = lower value 1.01 | S. cerevisiae deletion strains, locus YLR342W, strain FKS1 (second series), stronger effect = lower value 1.04 | S. cerevisiae deletion strains, locus YLR342W, strain FKS1, stronger effect = lower value 1.02 | S. cerevisiae deletion strains, locus YLR357W, strain rsc2, stronger effect = lower value 1.02 | S. cerevisiae deletion strains, locus YLR370C, strain arc18, stronger effect = lower value 1.01 | S. cerevisiae deletion strains, locus YLR371W, strain rom2, stronger effect = lower value 0.986 | S. cerevisiae deletion strains, locus YLR384C, strain iki3, stronger effect = lower value 1 | S. cerevisiae deletion strains, locus YML016C, strain PPZ1, stronger effect = lower value 1.01 | S. cerevisiae deletion strains, locus YML120C, strain ndi1, stronger effect = lower value 1.01 | S. cerevisiae deletion strains, locus YMR058W, strain fet3, stronger effect = lower value 1.01 | S. cerevisiae deletion strains, locus YMR125W, strain sto1, stronger effect = lower value 0.987 | S. cerevisiae deletion strains, locus YMR129W, stronger effect = lower value 0.994 | S. cerevisiae deletion strains, locus YMR205C, strain PFK2, stronger effect = lower value 1.02 | S. cerevisiae deletion strains, locus YMR231W, strain pep5, stronger effect = lower value 0.999 | S. cerevisiae deletion strains, locus YMR263W, strain SAP30, stronger effect = lower value 1.01 | S. cerevisiae deletion strains, locus YMR307W, strain GAS1, stronger effect = lower value 0.974 | S. cerevisiae deletion strains, locus YNL067W, strain RPL9B, stronger effect = lower value 1.02 | S. cerevisiae deletion strains, locus YNL071W, strain lat1, stronger effect = lower value 0.998 | S. cerevisiae deletion strains, locus YNL128W, strain TEP1, stronger effect = lower value 1.02 | S. cerevisiae deletion strains, locus YNL153C, strain GIM3, stronger effect = lower value 1.01 | S. cerevisiae deletion strains, locus YNL183C, strain NPR1, stronger effect = lower value 0.97 | S. cerevisiae deletion strains, locus YNL209W, strain ssb2, stronger effect = lower value 0.998 | S. cerevisiae deletion strains, locus YNL233W, strain BNI4, stronger effect = lower value 1.01 | S. cerevisiae deletion strains, locus YNL248C, strain rpa49, stronger effect = lower value 0.977 | S. cerevisiae deletion strains, locus YNL250W, strain rad50, stronger effect = lower value 1 | S. cerevisiae deletion strains, locus YNL298W, strain CLA4, stronger effect = lower value 0.918 | S. cerevisiae deletion strains, locus YNL322C, strain KRE1 (second series), stronger effect = lower value 0.991 | S. cerevisiae deletion strains, locus YNL322C, strain KRE1, stronger effect = lower value 1.01 | S. cerevisiae deletion strains, locus YNR049C, strain mso1, stronger effect = lower value 0.994 | S. cerevisiae deletion strains, locus YOL006C, strain TOP1, stronger effect = lower value 1.04 | S. cerevisiae deletion strains, locus YOL012C, strain htz1 0.221 | S. cerevisiae deletion strains, locus YOR001W, strain rrp6, stronger effect = lower value 1.02 | S. cerevisiae deletion strains, locus YOR061W, strain CKA2, stronger effect = lower value 1.01 | S. cerevisiae deletion strains, locus YOR069W, strain VPS5, stronger effect = lower value 1.01 | S. cerevisiae deletion strains, locus YOR070C, strain gyp1, stronger effect = lower value 0.995 | S. cerevisiae deletion strains, locus YOR080W, strain dia2, stronger effect = lower value 1 | S. cerevisiae deletion strains, locus YOR083W, strain WHI5, stronger effect = lower value 0.988 | S. cerevisiae deletion strains, locus YOR106W, strain vam3, stronger effect = lower value 1.03 | S. cerevisiae deletion strains, locus YOR136W, strain idh2, stronger effect = lower value 0.953 | S. cerevisiae deletion strains, locus YOR231W, strain MKK1, stronger effect = lower value 1.01 | S. cerevisiae deletion strains, locus YOR265W, strain rbl2, stronger effect = lower value 1 | S. cerevisiae deletion strains, locus YOR270C, strain vph1, stronger effect = lower value 0.996 | S. cerevisiae deletion strains, locus YOR290C, strain snf2, stronger effect = lower value 0.972 | S. cerevisiae deletion strains, locus YOR316C, strain cot1, stronger effect = lower value 0.969 | S. cerevisiae deletion strains, locus YPL051W, strain arl3, stronger effect = lower value 1.01 | S. cerevisiae deletion strains, locus YPL055C, strain LGE1, stronger effect = lower value 1.07 | S. cerevisiae deletion strains, locus YPL078C, strain atp4, stronger effect = lower value 1.03 | S. cerevisiae deletion strains, locus YPL106C, strain sse1, stronger effect = lower value 0.997 | S. cerevisiae deletion strains, locus YPL240C, strain hsp82, stronger effect = lower value 0.998 | S. cerevisiae deletion strains, locus YPL241C, strain CIN2, stronger effect = lower value 1.01 | S. cerevisiae deletion strains, locus YPL256C, strain CLN2, stronger effect = lower value 0.995 | S. cerevisiae deletion strains, locus YPR119W, strain clb2, stronger effect = lower value 0.935 | S. cerevisiae deletion strains, locus YPR141C, strain kar3, stronger effect = lower value 0.995 | S. cerevisiae strains, strain wild type, stronger effect = lower value 1.02
